Assay results reported in PubChem BioAssay AID1903 (Southern Research Specialized Biocontainment Screening …, 2009).
In all, about 310,000 compounds went through this assay and about 1,200 (0.39%) were called active. The rule behind the calls is not given here. Only a sample is shown. Entries with a potency or affinity are not part of this list.

target: Large T antigen (Simian virus 40) (UniProt P03070); assay: SV40 large T antigen inhibitors, biochemical (AID 1903); settings: SV40 large T antigen ATPase/helicase inhibition assay; at 20 µM; stronger effect = higher value
Sequence (P03070 whole entry, looked up): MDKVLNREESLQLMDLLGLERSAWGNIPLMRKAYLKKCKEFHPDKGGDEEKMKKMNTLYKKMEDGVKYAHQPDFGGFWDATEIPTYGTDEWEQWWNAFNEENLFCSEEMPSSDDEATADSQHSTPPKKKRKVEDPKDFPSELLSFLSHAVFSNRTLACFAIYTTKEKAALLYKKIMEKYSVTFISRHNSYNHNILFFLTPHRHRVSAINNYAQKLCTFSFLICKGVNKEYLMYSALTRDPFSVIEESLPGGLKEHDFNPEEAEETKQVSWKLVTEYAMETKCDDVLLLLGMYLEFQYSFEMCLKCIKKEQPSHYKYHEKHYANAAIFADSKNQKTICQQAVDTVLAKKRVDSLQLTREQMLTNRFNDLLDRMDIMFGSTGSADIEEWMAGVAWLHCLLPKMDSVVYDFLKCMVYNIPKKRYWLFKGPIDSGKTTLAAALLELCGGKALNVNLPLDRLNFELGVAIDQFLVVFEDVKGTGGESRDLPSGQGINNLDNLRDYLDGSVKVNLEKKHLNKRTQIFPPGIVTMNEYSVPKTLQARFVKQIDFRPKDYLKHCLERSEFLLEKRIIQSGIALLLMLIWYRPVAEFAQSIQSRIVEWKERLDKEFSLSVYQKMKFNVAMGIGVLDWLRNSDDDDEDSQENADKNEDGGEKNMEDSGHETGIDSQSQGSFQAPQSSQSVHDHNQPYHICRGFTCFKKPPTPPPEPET

inhibition, inactive:
COc1cc(OC)cc(C(=O)NCC2CCCN(C(=O)c3csc(C(C)C)n3)C2)c1 (stereo not drawn) 12.6%
Cc1ccc(COc2ccc(S(=O)(=O)N3CCCC3)cc2C(N)=O)cc1 4.61%
O=C(Nc1ccc(F)cc1)Oc1ccc[nH]c1=O 9.86%
COc1ccccc1N1CCN(C(=O)/C=C/c2ccc(C)cc2)CC1 9.93%
CCc1ccc2[nH]c(=O)c(CN(CC3CCCO3)C(=S)NCc3ccco3)cc2c1 (stereo not drawn) 10.7%
O=C(CSc1n[nH]c(=O)n1Cc1ccco1)Nc1ccccc1Cl 12.1%
N=c1n(CCO)c2ccccc2n1CCN1CCCCC1 6.21%
COc1ccc(N2C(=O)c3ccccc3NC23CCCCC3)cc1 -1.05%
COc1ccc(N2C(=O)c3ccccc3NC23CCCC3)cc1 5.28%
O=C(/C(=C(\[O-])c1ccccc1)[n+]1ccc2ccccc2c1)c1ccc([N+](=O)[O-])cc1 15%
O=[N+]([O-])c1cccc(S(=O)(=O)c2cccc([N+](=O)[O-])c2)c1 3.63%
CCC(C)N(C(=O)CSc1nnc(-c2ccco2)n1C)C1CCS(=O)(=O)C1 (stereo not drawn) 13.2%
CCc1nc2nc(C)c(NS(=O)(=O)c3ccc(C)c(C)c3)c(=O)n2[nH]1 4.17%
O=C(Oc1ccc(-c2nnco2)cc1)C1CCN(C(=O)c2ccc(F)cc2)CC1 5.55%
COC(=O)N/C(C)=C1/NC(=O)c2ccccc2C(c2ccccc2)N1 (stereo not drawn) 6.67%
O=C(O)c1ccc2c(=O)n3c(nc2c1)/C(=C/c1ccc(Cl)c(Cl)c1)CC3 24.8%
COc1ccc(NC(=O)C(CCS(C)(=O)=O)N2C(=O)c3ccccc3C2=O)cc1 (stereo not drawn) 11.7%
CC(=O)c1ccc(OC(=O)C(CCS(C)(=O)=O)N2C(=O)c3ccccc3C2=O)cc1 (stereo not drawn) 3.15%
CCOC(=O)N1CCN(C(=O)CC(C)S(=O)(=O)c2cc3c(cc2C)NC(=O)CO3)CC1 (stereo not drawn) 6.54%
Cc1ccc(-n2c(SCC(=O)OC(C)C)nnc2-c2ccncc2)cc1 9.08%
Cc1cc(=O)c2ccccc2s1 23.3%
O=c1[nH]c2ccccc2c2ccccc12 11.7%
O=C1Nc2ccc(F)cc2C12SCCS2 -3.17%
O=c1[nH]c2ccc(F)cc2[nH]c1=O 22.1%
CC(=O)N1CCN(c2cc(N3CCc4ccccc4C3)c(F)cc2[N+](=O)[O-])CC1 29.4%
COc1ccc(C(=O)O)cc1N1C(=O)Nc2ccccc2N1O 13.6%
O=C(NCc1cccs1)C1CC(O)CN1C(=O)Nc1ccccc1 (stereo not drawn) 3.53%
Nc1ccccc1Nc1nc2ccccc2[nH]1 26.5%
Nc1ccc(-c2nc3ccccc3[nH]2)cc1 6.85%
COc1ccc(CCNC(=O)c2cn(C)c3ccc(S(=O)(=O)N4CCOCC4)cc3c2=O)cc1OC 5.2%
C=CCNS(=O)(=O)c1ccc(OC)c(C)c1 1.44%
CCN1C(=O)/C(=C/c2ccc(C)s2)NC1=S 11.9%
O=c1oc(/C=C/c2ccc([N+](=O)[O-])s2)nc2ccccc12 6.31%
O=C(N/N=C/c1ccc([N+](=O)[O-])s1)C(O)c1ccccc1 (stereo not drawn) 4.11%
CCCN1C(=O)/C(=C/c2ccc(C)s2)NC1=S 8.4%
CN(C(=O)/C=C/c1ccc([N+](=O)[O-])s1)c1ccccc1 -0.18%
O=C(/C=C/c1ccc([N+](=O)[O-])s1)N1CCN(c2ccccc2)CC1 16%
CCCCc1c(C(=O)O)cc(OC)cc1C(=O)O 12.1%
O=C(CSc1nc(O)cc(=O)n1-c1ccc(Cl)c(Cl)c1)Nc1ccc(Cl)cc1Cl 28.9%
Cn1nccc1C(=O)N1CCC(Cc2ccccc2)CC1 11.7%
COC(=O)CC1C(=O)NCCN1C(=O)Nc1ccc(Cl)c(Cl)c1 (stereo not drawn) 4.47%
CCC(C)NC(=O)CCc1c(C)nc2c(c(C)nn2-c2ccccc2)c1C (stereo not drawn) 6.67%
CC(=O)c1c(C)oc2ccc(N(C(C)=O)S(=O)(=O)c3cccc4cccnc34)cc12 10.6%
FC(F)(F)c1ccc(Cl)c(NC2=NCCCCC2)c1 7.53%
CC(C)OC(=O)C(C(=O)C(F)(F)F)c1cc(NS(=O)(=O)c2ccc3ccccc3c2)c2ccccc2c1O (stereo not drawn) 15.1%
COc1ccc(/C=N/n2nnnc2N)cc1OC 11.7%
CCOc1ccc(/C=N/n2nnnc2N)cc1OCC 5.4%
COc1cc(/C=N/n2nnnc2N)ccc1OC(C)=O 12.9%
CCOc1cc(/C=N\n2nnnc2N)ccc1O 33.9%
O=C(NCc1ccccn1)c1ccc(Cl)c(S(=O)(=O)N2CCCCC2)c1 6.41%
COc1ccc(CNC(=O)C2CCN(S(=O)(=O)N3CCCCC3)CC2)cc1 7.96%
NC(=O)c1cc(S(=O)(=O)N2CCN(c3ccc([N+](=O)[O-])cc3)CC2)cs1 14.4%
CCOC(=O)c1cnc2cc(F)c(F)cc2c1N1CCOCC1 0.2%
O=C(COc1c(Cl)cc(Cl)cc1Cl)c1ccc(Cl)cc1 2.07%
CC(=O)Nc1ccc(NS(=O)(=O)c2ccc3c(c2)oc(=O)n3C)cc1 10.1%
Cc1ccc(NS(=O)(=O)c2ccc3c(c2)oc(=O)n3C)cc1 6.64%
Cc1ccc(NC(=O)CN2C(=O)c3ccccc3S2(=O)=O)c(C)c1 10.7%
COCC(=O)Nc1ccc(N(C)C)cc1 33.7%
CN(C)c1ccc(C(=O)NCC2CCCO2)cc1 (stereo not drawn) 5.69%
CCCNC(=O)C(=O)Nc1ccc(N(C)C)cc1 18.4%
CN(C)c1ccc(CNCC2CCCO2)cc1 (stereo not drawn) 7.34%
CC1CCN(C(=O)Cn2c(=O)n(CCCC(=O)NCc3ccco3)c(=O)c3sccc32)CC1 8.64%
O=C(Nc1ccccc1C(=O)Nc1ccccc1)c1cccs1 5.41%
Cc1c(C(=O)Nc2cc(S(=O)(=O)N3CCOCC3)ccc2N2CCOCC2)oc2ccccc12 0.37%
CCC(CC)C(=O)Nc1nnc(S(=O)(=O)N(CC)c2ccc(OC)cc2)s1 3.96%
Cc1ccc(S(=O)(=O)N2CCOCC2)cc1C(=O)c1nccn1C 8.29%
CC1=C/C(=N\OS(=O)(=O)c2ccccc2)C=CC1=O 26.7%
Cc1ccc(S(=O)(=O)ON=C2CCN(S(=O)(=O)c3ccccc3)CC2)cc1 1.39%
CCc1nnc(NC(=O)CSc2nnc(Cc3cc(=O)[nH]c(=O)[nH]3)n2-c2ccc(OC)cc2)s1 3.92%
NC(=NCCc1c[nH]c2ccccc12)NS(=O)(=O)c1ccc(F)cc1 -1.17%
CCCNCc1cc(OC)c(OCC(=O)NCCc2ccccc2)cc1Br 6.19%
COc1cccc(NC(=S)N2CCCC2c2ccc(OC)c(OC)c2)c1 (stereo not drawn) 12.4%
O=C(O)c1ccccc1NS(=O)(=O)c1cccc(C(F)(F)F)c1 9.6%
CCn1nc(C(=O)OCc2cccc(S(=O)(=O)N(C)C)c2)c2ccccc2c1=O 8.67%
Cc1ccc(-c2nn(C)c(=O)c3ccccc23)cc1S(=O)(=O)N1CCCC1 0.12%
O=c1c2ccccc2sn1-c1ccc(S(=O)(=O)N2CCCC2)cc1 9.42%
CN(C)S(=O)(=O)c1cccc(N2C(=O)CC3(CCCCC3)CC2=O)c1 7.26%
O=C(O)c1ccccc1NS(=O)(=O)c1ccc2ccccc2c1 -0.61%
CC(C)=CCc1c(O)ccc2c1OC(c1ccc(O)c(O)c1)CC2=O (stereo not drawn) 17%
O=C1CC(c2ccc(O)c(O)c2)Oc2cc(O)cc(O)c21 (stereo not drawn) 45.5%
Cc1ccc(OCCCCN2CCC(C)CC2)c(Br)c1 3.72%
O=C1/C(=C\c2ccc(Br)o2)Cc2ccccc21 6.99%
Cc1ccc(C=C2C(=O)c3ccccc3C2=O)o1 12.7%
O=C(COc1ccc(F)cc1F)N1CCCCCCC1 1.37%
Oc1cccc(NC(=S)Nc2ccccc2)c1 21.3%
Cc1cccc(OCC(=O)Nc2ccc(N3CCCC3)cc2)c1C -18.4%
O=C(NC(=S)Nc1ccc(Cl)cc1)c1cncc(Br)c1 10.2%
COc1ccc(NC(=S)NC(=O)c2ccccc2Cl)cc1 9.58%
O=C(O)c1ccc(NC(=S)NC(=O)c2cncc(Br)c2)cc1 13.1%
O=C(NC(=S)Nc1ccccc1O)c1ccccc1Cl 13.8%
CCOc1ccc(-c2ccc3nnc(SCC(=O)NCC4CCCO4)n3n2)cc1 (stereo not drawn) 20.9%
c1ccc2cc(Cn3ccnc3)ccc2c1 5.43%
C/C(=N\NC(=O)COc1ccc(C)cc1[N+](=O)[O-])c1cccs1 15%
N#Cc1ccc(CSc2nc(N)cc(N)n2)cc1 -0.44%
CC(C)CCn1c(=O)c2ccccc2n2c(CCl)nnc12 12.5%
Cn1c(=O)c2ccccc2n2c(=S)[nH]nc12 1.39%
CCOCCCn1c(=O)c2ccccc2n2c(=S)[nH]nc12 31.1%
CC(C)CCn1c(=O)c2ccccc2n2c(CN3CCCC3)nnc12 15.1%
